Test results as given in PubChem BioAssay AID1159580 (chemical genetic matrix, 2015).
“And” between values parts separate entries of the source, which are not always exact repeats. Identical values can stand only once. Screen size: about 5,500 compounds; about 2,000 (36%) were called active. Another 18% or so got no clear call; they are omitted. Cut-off read from the data, not from the text of the source: active = normalized growth mostly below about 0.91 (no sharp cut-off); inconclusive = no clear call, values can overlap the other calls; inactive = mostly above about 0.92. Some of the results follow.

Assay: chemical genetic growth profiling, strain panel (AID 1159580);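 note: tested at 20 µM; growth read once vehicle control cultures reached saturation at 30 °C; 1 = growth at the plate median or of vehicle wells; lower values mean less growth of the strain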
Conditions: S. cerevisiae deletion strains, growth OD

Measured: normalized growth

CN[C@@H]1[C@@H](O[C@H]2O[C@H](CO)[C@@H](N)[C@H](O)[C@H]2O)O[C@H]2C[C@@H](N)[C@H](O[C@H]3[C@H](O)[C@@H](O)[C@H](N)C[C@@H]3N)O[C@@H]2[C@@H]1O
active: locus YDR137W, strain rgp1, active compounds read low 0.702
inactive: locus YAL013W, strain DEP1, active compounds read low 1.01 | locus YAL021C, strain ccr4, active compounds read low 1.01 | locus YAL026C, strain drs2, active compounds read low 0.995 | locus YAL030W, strain snc1, active compounds read low 1.01 | locus YBL061C, strain skt5, active compounds read low 1 | locus YBR009C, strain hhf1, active compounds read low 1.01 | locus YBR021W, strain FUR4, active compounds read low 1.01 | locus YBR023C, strain chs3, active compounds read low 1.01 | locus YBR171W, strain sec66, active compounds read low 1.01 | locus YBR229C, strain ROT2, active compounds read low 1.02 | locus YBR231C, strain swc5, active compounds read low 1.02 | locus YBR279W, strain paf1, active compounds read low 1 | locus YCL011C, strain gbp2, active compounds read low 1.01 | locus YCL016C, strain dcc1, active compounds read low 0.994 | locus YCL029C, strain bik1, active compounds read low 1.01 | locus YCL069W, strain vba3, active compounds read low 1.02 | locus YCR088W, strain abp1, active compounds read low 1.01 | locus YDL005C, strain med2, active compounds read low 0.995 | locus YDL035C, strain GPR1, active compounds read low 1.03 | locus YDL074C, strain BRE1, active compounds read low 0.984 | locus YDL101C, strain DUN1, active compounds read low 1 | locus YDL134C, strain PPH21, active compounds read low 0.999 | locus YDL185W, strain tfp1, active compounds read low 0.992 | locus YDL192W, strain arf1, active compounds read low 1.01 | locus YDR001C, strain nth1, active compounds read low 1.01 | locus YDR069C, strain doa4, active compounds read low 1.03 | locus YDR101C, strain arx1, active compounds read low 1.01 | locus YDR150W, strain NUM1, active compounds read low 1.01 | locus YDR159W, strain sac3, active compounds read low 1.02 | locus YDR162C, strain NBP2, active compounds read low 1 | locus YDR195W, strain ref2 1.01 | locus YDR297W, strain sur2, active compounds read low 1.01 | locus YDR318W, strain mcm21, active compounds read low 1.03 | locus YDR334W, strain swr1, active compounds read low 0.993 | locus YDR335W, strain msn5, active compounds read low 1.01 | locus YDR388W, active compounds read low 1.02 | locus YDR392W, strain spt3, active compounds read low 0.921 | locus YDR502C, strain sam2, active compounds read low 0.982 | locus YEL003W, strain gim4, active compounds read low 1 | locus YEL037C, strain rad23, active compounds read low 1 | locus YEL061C, strain CIN8 (second series), active compounds read low 0.999 | locus YEL061C, strain CIN8, active compounds read low 1.01 | locus YER015W, strain faa2, active compounds read low 1.02 | locus YER016W, strain bim1, active compounds read low 1.01 | locus YER110C, active compounds read low 1.01 | locus YER111C, strain swi4, active compounds read low 1.01 | locus YER155C, strain BEM2 (second series), active compounds read low 0.936 | locus YER155C, strain BEM2, active compounds read low 1.01 | locus YER167W, strain BCK2, active compounds read low 1.03 | locus YFR010W, strain ubp6, active compounds read low 1.02 | locus YGL078C, strain dbp3, active compounds read low 1 | locus YGL086W, strain mad1, active compounds read low 1.01 | locus YGL167C, strain pmr1, active compounds read low 1.01 | locus YGL173C, strain kem1, active compounds read low 1.01 | locus YGL227W, strain vid30, active compounds read low 0.998 | locus YGL240W, strain doc1, active compounds read low 1.01 | locus YGL248W, strain PDE1, active compounds read low 1 | locus YGL253W, strain hxk2, active compounds read low 1 | locus YGR078C, strain PAC10, active compounds read low 0.99 | locus YGR135W, strain pre9, active compounds read low 0.978 | locus YGR229C, strain SMI1, active compounds read low 1.01 | locus YGR252W, strain gcn5, active compounds read low 0.989 | locus YHR013C, strain ard1, active compounds read low 1.07 | locus YHR027C, strain rpn1, active compounds read low 1 | locus YHR030C, strain SLT2, active compounds read low 1.01 and 0.961 | locus YHR079C, strain IRE1 (second series), active compounds read low 0.998 | locus YHR079C, strain IRE1, active compounds read low 0.962 | locus YHR094C, strain hxt1, active compounds read low 1.01 | locus YHR129C, strain ARP1, active compounds read low 1.01 | locus YHR142W, strain chs7, active compounds read low 0.977 | locus YHR200W, strain rpn10, active compounds read low 1 | locus YIL066C, strain RNR3, active compounds read low 1.01 | locus YIL073C, strain SPO22, active compounds read low 1.04 | locus YIL125W, strain kgd1, active compounds read low 1 | locus YIR030C, strain dcg1, active compounds read low 1 | locus YJL092W, strain hpr5, active compounds read low 1.01 | locus YJL095W, strain BCK1 (second series), active compounds read low 1.01 | locus YJL095W, strain BCK1, active compounds read low 0.987 and 0.964 | locus YJL115W, strain asf1, active compounds read low 0.991 | locus YJL129C, strain trk1, active compounds read low 1.01 | locus YJL134W, strain LCB3, active compounds read low 1.01 | locus YJL154C, strain vps35, active compounds read low 1.01 | locus YJL164C, strain tpk1, active compounds read low 0.975 | locus YJL166W, strain qcr8, active compounds read low 1.03 | locus YJL168C, strain set2, active compounds read low 1 | locus YJL187C, strain SWE1 (second series), active compounds read low 0.995 | locus YJL187C, strain SWE1, active compounds read low 1.01 | locus YJR043C, strain POL32, active compounds read low 1.03 | locus YJR066W, strain TOR1, active compounds read low 0.911 | locus YJR075W, strain HOC1, active compounds read low 0.977
